DRD3 antagonist – antagonists of human D3 dopamine receptor; D3R cells, DiscoveRx beta-arrestin luminescence, antagonist mode; stronger effect = lower value; max response, negative = inhibition, %; hit rate 2.5% among 360,000; in the data active = max response below about -50%; inconclusive = no clear call, values can overlap the other calls; note: % is set by controls: 0 for no effect and ±100 for the full control effect
Target sequence (P35462 whole entry, looked up): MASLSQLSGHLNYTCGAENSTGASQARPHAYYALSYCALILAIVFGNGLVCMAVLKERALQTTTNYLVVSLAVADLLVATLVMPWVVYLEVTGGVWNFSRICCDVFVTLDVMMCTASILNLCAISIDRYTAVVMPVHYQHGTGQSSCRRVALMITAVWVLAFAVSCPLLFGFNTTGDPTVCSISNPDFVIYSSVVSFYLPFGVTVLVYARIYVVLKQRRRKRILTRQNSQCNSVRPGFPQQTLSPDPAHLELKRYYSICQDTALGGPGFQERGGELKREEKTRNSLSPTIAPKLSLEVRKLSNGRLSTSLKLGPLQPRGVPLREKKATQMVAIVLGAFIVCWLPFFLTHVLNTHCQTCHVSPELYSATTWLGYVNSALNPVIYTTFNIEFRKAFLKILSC
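Cells plated overnight at 1500 cells/well, then exposed to library compounds with dopamine controls for 90 minutes at 37 degrees C. DiscoveRx reagent added for 30–60 minutes at room temperature; luminescence read, quantitative HTS format.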
D1 agonist – human D1 receptor agonism; HEK293 T-REx D1 cells, calcium flux, agonist mode; P21728; AID 504660; activation, % at 2 µM; hit rate 1% among 360,000; in the data active = activation above about 30%; note: 0% is about no effect
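Agonism was scored from calcium flux recorded over 180 s (1 read/s) after pintool compound addition, following a 10-cycle baseline. Cells were inducible force-coupled HEK293 TREx D1, plated overnight at 30 C and loaded with no-wash calcium dye.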
D1 antag – antagonists of human D1 dopamine receptor | P21728 | HEK293 TREx D1 cells, calcium flux, dopamine EC80; stronger effect = lower value | activity change, negative = inhibition, % at 10 µM | hit rate 3.2% among 360,000; in the data active = activity change below about -30%; note: % is set by controls: 0 for no effect and ±100 for the full control effect
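Inducible Hek293 Trex D1 cells (tetracycline, overnight, 30 C). Calcium dye 30–90 min RT. Antagonist mode: EC80 dopamine added after 180 s compound read.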
DRD3 agonist – activates the human D3 dopamine receptor | hit rate 0.58% among 410,000 | max activation, % | D3R DiscoveRx beta-arrestin cells, luminescence, 90 min | P35462; in the data active = max activation above about 30%; note: 0% is about no effect
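Agonist mode: compounds and dopamine controls were applied to plated cells for 90 min at 37 degrees C after an overnight attachment at 1500 cells/well. Luminescent read-out followed 30 - 60 minutes at room temperature with DiscoveRx detection reagent.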
D1 potentiator – enhances dopamine response at the human D1 receptor. hit rate 0.036% among 360,000. potentiation, % at 10 µM. HEK293 TREx D1 cells, calcium flux, dopamine EC20 potentiation; in the data active = potentiation above about 30%; note: 0% is about no effect
* marks the source's active call; other numbers are inactive results; ? = inconclusive; . = not tested or not shown; ! = not active in a repeat. A selection: hits, their analogues and other compounds. The true share with any hit is near 6%.

SMILES	DRD3 antagonist	D1 agonist	D1 antag	DRD3 agonist	D1 potentiator
CC(C)OCCc1cccc[n+]1[O-]	?	.	.	-2	.
COC(=O)c1ccc(Oc2cc(C)nc(SC)n2)cc1	4	4	-12	0	-1
Cc1ccccc1OCC(=O)Nc1sc2c(c1C(=O)OC(C)C)CCCC2	.	45*	4	7	2
Cc1ccc(NC(=O)Cn2ncc3c4ccccc4n(Cc4ccccc4)c3c2=O)cc1Cl	.	4	-2	6	-2
O=[N+]([O-])c1cccc(/C=C/c2nc(C=Nc3ccccc3)c(O)o2)c1	31	7	-6	31*	-2
Cc1cccc(N2CCN(C(=O)CCCn3c(=O)[nH]c4ccsc4c3=O)CC2)c1C	.	2	3	7	0
Cc1ccc(/C=N/Nc2ncc(Cl)cc2Cl)s1	28	6	-29	31*	-14
Oc1[nH]c2ccccc2c1N=Nc1ccccc1F	-22	39*	-2	-5	-6
CCC(=O)N1CCc2cc(Br)cc(S(=O)(=O)CCC(=O)NCCc3cccc(C)c3)c21	.	-1	2	-5	-6
O=C(CCCc1nc2ccccc2s1)NCc1ccccc1F	-7	2	-42*	-1	6
COc1ccc(N=Nc2nc(-c3ccccc3)c(-c3ccccc3)[nH]2)cc1	?	-1	12	-33	-2
CC1Cc2ccccc2N1C(=O)CSc1nnc2c(n1)[nH]c1ccc(F)cc12 (configuration not stated)	-68*	0	1	-3	-5
CCc1ccccc1NC(=O)c1ccc2nc(C(C)C)oc2c1	.	1	15	-10	0
C/C=C/c1ccc(OC(C)=O)c(OC)c1	-20	-4	9	12	-1
Cc1ccc(S(=O)(=O)c2nnn3c2nc(NC2CCCCC2)c2sccc23)cc1C	.	15	-39*	23	-6
Cn1c(C(=O)NCCN2CCOCC2)cc2c(=O)n(C)c3ccccc3c21	-1	1	-2	3	.
Cc1cc(C)c2oc(C(=O)Nc3ccc(S(=O)(=O)Nc4ncccn4)cc3)cc(=O)c2c1	.	1	-22	10	-2
CCOC(=O)[C@H]1[C@H]2COc3ccc(Br)cc3[C@H]2N2C(=O)CN(Cc3ccc(Cl)cc3)C(=O)[C@@]12C	0	.	.	6	.
C=CCc1cc(Cl)ccc1OCCOCCNC(C)CC (configuration not stated)	?	6	2	-16	-6
O=C1CCCN1CCCNc1ncnc2c1[nH]c1ccc(Cl)cc12	1	1	-88*	0	-1
Cc1cc2c(s1)c1cnn(Cc3cccc(Br)c3)c(=O)c1n2C	.	-1	-13	.	1
O=C(/C=C/c1ccc(Cl)cc1Cl)NCCSc1ccccc1	9	5	-2	-4	3
CCc1ccccc1S(=O)(=O)Cc1ccc(C(=O)NCc2ccc3c(c2)OCO3)o1	15	0	-56*	6	-8
O=C(Nc1nc2ccccc2s1)c1cc(-c2ccco2)nc2ccccc12	2	2	-2	-2	2
O=C(Nc1ccc(Oc2ccccc2)cc1)c1csc([C@H]2C[C@H](O)[C@@H](CO)O2)n1	16	.	.	5	.
SMILES	DRD3 antagonist	D1 agonist	D1 antag	DRD3 agonist	D1 potentiator
CC1(C)OC(=O)C2=C(C[C@@H](C3CCCCC3)O[C@H]2c2ccccc2)O1	?	.	.	2	.
COC(=O)c1ccc(NC(=O)c2cccc(C)c2)cc1	-52*	2	9	-2	1
COC(=O)c1ccccc1NC(=O)CN(c1ccc(Cl)cc1)S(=O)(=O)c1ccc(OC)cc1	.	5	17	-1	-2
OC(CSc1ccccc1Cl)CN1CCN(c2ccccc2F)CC1 (configuration not stated)	-67*	3	-3	1	-5
COc1ccc(-c2cc(C(=O)Nc3nc4c(C)cccc4s3)c3ccccc3n2)cc1OC	26	2	-3	33*	-10
COc1cc(CNCCc2ccccc2)cc(Cl)c1OCc1ccccc1	4	40*	12	-18	17
COc1ccc(/C=C/c2ccccc2)cc1[C@H]1[C@H]2C=CC[C@@H](C)[C@@H]2C(=O)N1Cc1ccccc1	-53*	3	-4	-22	4
Cc1ccc(S(=O)(=O)N2[C@H](CC(=O)c3cccc4ccccc34)OC[C@@H]2C(C)C)cc1	0	.	.	6	.
COc1ccc(CCN(C)c2ccc(C(N)=O)cc2[N+](=O)[O-])cc1OC	-2	1	-3	-6	0
Cc1ccccc1C(=O)NCc1nnc(SCC(=O)N2c3ccccc3Sc3ccccc32)n1C	-64*	1	12	-5	1
CC(=O)Nc1cc(C(=O)NCc2ccc(F)cc2)ccc1S(=O)(=O)c1ccc(C)cc1	.	-4	-67*	0	1
CCN1C(=O)NC2=C(C(=O)c3ccccc32)C1c1ccccc1F (configuration not stated)	-62*	-3	-10	-5	0
CCc1ccc(S(=O)(=O)Nc2ccc(Cl)cn2)cc1	-3	1	-92*	-2	-5
FC(F)(F)Oc1ccccc1C(c1nnnn1-c1ccc2c(c1)OCCO2)N1CCN(C/C=C/c2ccccc2)CC1 (configuration not stated)	-57*	.	.	-14	.
COc1cc(-c2cc(NC(C)=O)c3ncc(-c4ccc(C(C)=O)cc4)n3c2)cc(OC)c1OC	7	.	.	6	.
COC(=O)c1ccc(NC(=O)COC(=O)CCC2CCCC2)cc1	-2	13	-41*	4	.
COCc1cc(C)nc2sc(C(=O)Nc3ccccc3O)c(N)c12	.	0	8	7	-6
CC1(C)CC(=O)C2=C(C1)O[C@@]1(c3ccsc3)Cc3cc(C#N)ccc3C2O1	.	0	-5	.	-1
O=C1NC[C@H](Cc2ccccc2)N(CC2CCN(CCCCc3ccccc3)CC2)C1=O	-50*	.	.	-46	.
Cc1ccc(/C=C2/NC(=O)N(Cc3ccccc3F)C2=O)s1	-3	43*	9	2	-4
Cc1cc(CNC(=O)CC2C(=O)NCCN2CC(C)(C)C)nn1C (configuration not stated)	8	-1	-39*	0	8
Cc1ccc(C2=NN(S(C)(=O)=O)C(c3cccs3)C2)cc1 (configuration not stated)	3	0	-48*	-8	-11
Cc1ccc(CNS(=O)(=O)c2cc(Br)cc3c2N(C(=O)C2CC2)CC3)cc1	.	2	-5	-19	-1

Screens from PubChem.
